Results from the OligoGym collection.

molecular target: ADAD1; experiment: pooled miR-30 sensor sort-seq; sequence = guide strand; settings: shRNA
Also: reference of the scale not given here.

**Q.** For TTTAGGACAGTAAACAGTCAGA, which sensor-assay potency score (higher = more potent) is on record?
**A.** -1

**Q.** Which sensor-assay potency score (higher = more potent) does the source give for TTATTCTATTAACACCATCTTT here?
**A.** -0.934

**Q.** With TAAACTAATATGAGGTCTGTTG as the sequence, how does the sensor-assay potency score (higher = more potent) read?
**A.** -1.14

**Q.** How did the sensor-assay potency score (higher = more potent) turn out when TTAGTTGATTAAATCTTTCTTT was run?
**A.** 0.397

**Q.** TAAGAAGAGACCTTCTTGCTGT was tested. Which sensor-assay potency score (higher = more potent) did it give?
**A.** 0.614

**Q.** For TCAACTTACATTTAGCTTCTTG, which sensor-assay potency score (higher = more potent) is on record?
**A.** -0.0304

**Q.** How did the sensor-assay potency score (higher = more potent) turn out when TTGACTAAGTAAAACATTGGAA was run?
**A.** -0.221

**Q.** TAGTTATCGTCTTTGTCGCTGG was tested. Which sensor-assay potency score (higher = more potent) did it give?
**A.** -0.46

**Q.** Which sensor-assay potency score (higher = more potent) does the source give for TTGATTTTTCCATCATAGCAGG here?
**A.** -0.926

**Q.** Which sensor-assay potency score (higher = more potent) does the source give for TAAACCGACTTAACATTGCAGC here?
**A.** -0.535

**Q.** TATAGCTACAACCTCATGTTGT was tested. Which sensor-assay potency score (higher = more potent) did it give?
**A.** 0.156

molecular target: ADAM18; experiment: as above; settings: shRNA

**Q.** How did the sensor-assay potency score (higher = more potent) turn out when TTGAACTGGGTAAACATAGTGT was run?
**A.** -0.273

**Q.** For TATGTGGCTGAACACAAGCTAA, which sensor-assay potency score (higher = more potent) is on record?
**A.** -1.54

**Q.** With TATGACTGTAATTTACTGCTAA as the sequence, how does the sensor-assay potency score (higher = more potent) read?
**A.** 0.177

**Q.** For TTATATGCTCAAATCTTGCTGA, which sensor-assay potency score (higher = more potent) is on record?
**A.** -0.162

**Q.** Which sensor-assay potency score (higher = more potent) does the source give for TTTGACTTAATCTTCCGTGGAA here?
**A.** 0.749

**Q.** Which sensor-assay potency score (higher = more potent) does the source give for TTGATGTACAACATGGTCCAGA here?
**A.** -0.506

**Q.** TTATACTCTGCATTCTCTCTGT was tested. Which sensor-assay potency score (higher = more potent) did it give?
**A.** 0.461

**Q.** TAACAGTCAATTTGAACTGGGT was tested. Which sensor-assay potency score (higher = more potent) did it give?
**A.** 0.214

**Q.** For TATTCCTTCAGAACCTTCGTGG, which sensor-assay potency score (higher = more potent) is on record?
**A.** 0.508

**Q.** For TTCATTATATGTATAAACCAAA, which sensor-assay potency score (higher = more potent) is on record?
**A.** -1.38

**Q.** Which sensor-assay potency score (higher = more potent) does the source give for TATAACAGTCAATTTGAACTGG here?
**A.** 0.382

**Q.** For TCATTTGACTTAATCTTCCGTG, which sensor-assay potency score (higher = more potent) is on record?
**A.** 0.722

molecular target: ADAP1; experiment: as above; settings: shRNA

**Q.** Which sensor-assay potency score (higher = more potent) does the source give for TCGTTCTGTCAGCACAAACTTC here?
**A.** -1.49

**Q.** How did the sensor-assay potency score (higher = more potent) turn out when TAGATGAAGATGTTACGGGTGC was run?
**A.** -0.0419

**Q.** For TCTTTGAAGTACATGAGCCTGC, which sensor-assay potency score (higher = more potent) is on record?
**A.** 0.0128

**Q.** ATTTCTGTTGAAATACTTCAGA was tested. Which sensor-assay potency score (higher = more potent) did it give?
**A.** -1.12

**Q.** TTCTGTCAGCACAAACTTCCGG was tested. Which sensor-assay potency score (higher = more potent) did it give?
**A.** -0.508

**Q.** For TTCTGTTGAAATACTTCAGAGC, which sensor-assay potency score (higher = more potent) is on record?
**A.** -0.664

**Q.** With TGAAATACTTCAGAGCACCCTC as the sequence, how does the sensor-assay potency score (higher = more potent) read?
**A.** -0.32

**Q.** AAACAGAAACTTGCGGTCGGGC was tested. Which sensor-assay potency score (higher = more potent) did it give?
**A.** -0.903

**Q.** Which sensor-assay potency score (higher = more potent) does the source give for TCTGTCAGCACAAACTTCCGGC here?
**A.** 0.0597

**Q.** How did the sensor-assay potency score (higher = more potent) turn out when TTCACCTTGCTGACCTGGGGGA was run?
**A.** -0.267

**Q.** How did the sensor-assay potency score (higher = more potent) turn out when TAGGGCTCCTGCTTCTCCGGGT was run?
**A.** 0.35

**Q.** Which sensor-assay potency score (higher = more potent) does the source give for TTGAAGTACATGAGCCTGCGGT here?
**A.** -0.124

molecular target: ADCYAP1; experiment: as above; settings: shRNA

**Q.** With TTATCCCATAGACCAGCAGGGC as the sequence, how does the sensor-assay potency score (higher = more potent) read?
**A.** -1.43

**Q.** Which sensor-assay potency score (higher = more potent) does the source give for TTAACCCTTTGTTTATACCTCT here?
**A.** -0.397

**Q.** Which sensor-assay potency score (higher = more potent) does the source give for TGGGCGACATCTCTTCTCCCGG here?
**A.** -1.69
